# In the library only some 4.6% were active in any assay of this set; here they are far more common.
# tim23-1 inh – growth inhibitors of tim23-1 mutant yeast. inhibition, % at 20 µM. AID 463212. 330,000 tested, 1.3% active. S. cerevisiae tim23-1 growth, BacTiter-Glo luminescence, 24 h;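 active = growth inhibition of the mutant yeast at or above 50%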;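 note: temperature-sensitive mutant grown at 25 °C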
# tim10-1 inh – tim10-1 yeast growth inhibition. S. cerevisiae tim10-1 ts strain growth, BacTiter-Glo, 24 h. inhibition, % at 20 µM. 330,000 tested, 2.2% active. AID 463190;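 active = inhibition of at least 40%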;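 note: mutant grown at 25 °C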
# NLRP3 yeast inh – inhibitors of NALP3 inflammasome in yeast; Yeast reconstituted NLRP3/ASC/caspase-1, beta-gal luminescence, 24 h; inhibition, % at 10 µM; 330,000 tested, 0.39% active; AID 2825;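 active = inhibition of 50% or more; inactive = inhibition below 50%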
# TIM10 inh – TIM10 yeast growth inhibition; S. cerevisiae TIM10 strain growth, BacTiter-Glo luminescence, 24 h; inhibition, % at 10 µM; 330,000 tested, 1.4% active; AID 463195;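 active = inhibition of 40% or more at the single tested concentration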;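 note: wild-type TIM10 isogenic control strain grown at permissive 25 °C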
# SKKanGAS inh – SKKanGAS growth inhibition. S. pyogenes SKKanGAS, kanamycin growth, BacTiter-Glo, 6 h. inhibition, % at 7.5 µM. 300,000 tested, 1.3% active;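 active = mean replicate score, as percent of positive control median, at least 50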;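 note: strain carries kanamycin resistance gene driven by streptokinase promoter and grows in 40 µg/ml kanamycin; loss of luminescence reflects streptokinase promoter inhibition or plain growth inhibition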
# TIM10 conf – confirmation of TIM10 yeast growth inhibitors. inhibition, % at 10 µM. 4,600 tested, 63% active. shares compounds with TIM10 inh. S. cerevisiae tim10 strain growth, BacTiter-Glo luminescence, 24 h;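 active = inhibition of yeast growth at or above a set limit in either of two replicates at 10 µM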; note: this counterscreen used the strain with wild-type TIM10
# tim23-1 confirm – confirmation of tim23-1 mutant yeast growth inhibitors; shares compounds with tim23-1 inh; S. cerevisiae tim23-1 growth, BacTiter-Glo luminescence, 24 h; inhibition, % at 20 µM; 4,400 tested, 83% active;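 active = inhibition above about 39% in either of two replicate wells at 20 µM, limit read from the data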;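 note: temperature-sensitive tim23-1 mutant grown at 25 °C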
# Hits are given with their value; 0 = inactive; - = not tested or not shown.
SMILES,tim23-1 inh,tim10-1 inh,NLRP3 yeast inh,TIM10 inh,SKKanGAS inh,TIM10 conf,tim23-1 confirm
COc1cc(-c2ccc3oc(-c4cccc(C)c4)c(C#CC4(O)CCCCC4)c3c2)cc(OC)c1OC,0,0,0,0,-,-,-
S=c1[nH]nc(Cc2ccccc2)n1-c1ccccc1,0,0,0,0,0,-,-
CCC(CCC(=O)Nc1ccc(S(N)(=O)=O)cc1)C(=O)O (centres undefined),0,0,0,0,0,-,-
O=c1c(Cl)c(NCc2ccccc2Cl)cnn1C12CC3CC(CC(C3)C1)C2,52.0,0,0,41.5,0,0,55.2
Cc1cccc(C(=O)Oc2ccc(/C=N/O)cc2)c1,62,0,0,42,0,32,50
O=C(CN1CCN(S(=O)(=O)c2ccc(Cl)cc2)CC1)Nc1ccc2c(c1)OCO2,0,0,0,0,0,-,-
N#C/C(=C/c1cccc([N+](=O)[O-])c1)C(=O)Nc1ccccc1O,73.1,0,0,41.8,0,40.0,57.0
COc1cccc(Cn2cc(C)cc(NC(=O)NCc3ccccc3)c2=O)c1,0,0,0,0,0,-,-
Cc1ccc(NC(=O)CN(C)C(=O)Cc2c(Cl)cccc2Cl)cc1,0,0,0,0,0,-,-
CCc1cccc2c(C(=O)CCl)c[nH]c12,54,0,0,42,-,0,54
Cc1cccc(N(Cc2ccccc2)C(=O)CN2C(=O)NC3(CCCC3)C2=O)c1,0,0,0,0,-,-,-
Cc1cccc(/C(N)=N/OC(=O)c2ccc(F)cc2)c1,69.6,0,0,73.4,0,79.8,44.7
O=C1C2=C(Nc3ccccc3SC2c2ccco2)c2ccccc21 (centres undefined),54.8,0,0,45.8,0,43.4,81.9
CCOc1ccc(C2=NNC(c3cccs3)=Nc3ccc(OCC)cc32)cc1,55,0,0,52,0,44,68
CCCOc1ccc(C(=O)CCNC(Cc2c[nH]c3ccccc23)C(=O)O)cc1 (centres undefined),73.7,0,0,49.1,0,37.2,0
COc1ccc(CCNc2oc(-c3ccc(C)cc3)nc2C#N)cc1OC,55.2,0,0,53.1,0,60.8,75.8
Cc1ccc(C(C[N+](=O)[O-])Sc2ccc(N)cc2)cc1 (centres undefined),74.5,0,0,56.0,0,50.6,90.2
O=C(CN1CCCC1c1ccc2c(c1)OCCO2)NC(=O)Nc1ccccc1 (centres undefined),0,0,0,0,-,-,-
COc1ncnc2sc(-c3ccccc3)cc12,0,0,0,0,0,-,-
COc1ccc2nc(C)cc(N3CCC(C(N)=O)CC3)c2c1,0,0,0,0,0,-,-
CC(C)OP(=O)(OC(C)C)/C(C=O)=N\Nc1ccc([N+](=O)[O-])cc1,67,0,0,51,0,50,67
CN(C)c1ccc(/C=C/C(=O)c2c(O)c3ccccc3oc2=O)cc1,0,0,0,0,0,-,-
Cc1ccc(NS(=O)(=O)c2cccc(C(=O)NCC(c3ccc(F)cc3)N3CCOCC3)c2)cc1 (centres undefined),0,0,0,0,0,-,-
Cc1cc(C)nc(SCc2ccc(C(=O)N/N=C/c3cccc(O)c3O)cc2)n1,60,0,0,56,0,47,56
O=S(=O)(NCC1CCCO1)c1ccccc1F (centres undefined),0,0,0,0,0,-,-
SMILES,tim23-1 inh,tim10-1 inh,NLRP3 yeast inh,TIM10 inh,SKKanGAS inh,TIM10 conf,tim23-1 confirm
CC(CN1CCOCC1)OC(=O)c1ccc2c(c1)OCCO2 (centres undefined),72.1,0,0,41.4,0,0,47.2
CCc1ccc(CN(C)CC(=O)Nc2ccc(S(=O)(=O)N3CCOCC3)cc2)cc1,0,0,0,0,-,-,-
C=C1SC(Nc2c(C)cc(C)cc2C)=NC12CCCCC2,65,0,0,45,0,39,63
Cc1ccc2c(c1)COc1c3ccc(C(=O)NCC4CC4)cc3nn1-2,61,0,0,41,0,31,54
Cc1ccc2nc(N(CCCN(C)C)C(=O)c3cc(-c4cccs4)nc4ccccc34)sc2c1,60,0,0,41,0,42,0
Cc1cc(C)nc(N/N=C/c2ccccc2OCc2cccc(Br)c2)n1,0,0,0,48,0,0,-
O=C(CNC(=O)c1ccccc1F)OCc1nc2ccccc2s1,0,0,0,0,0,-,-
CCOc1ccc(N2C(=O)CC(Sc3nc4ccc(OCC)cc4s3)C2=O)cc1 (centres undefined),0,0,0,0,0,-,-
O=C1CSC(c2ccc([N+](=O)[O-])cc2)N1c1ccccc1 (centres undefined),0,0,0,0,0,-,-

# Screens deposited in PubChem by several laboratories.
